The supplement of paper PMC13380429

System: Vero E6 infected with SARS-CoV-2
Assay: inhibition of SARS-CoV-2 cytopathic effect; higher = more antiviral protection, active = above 15
Conditions: 48 h

Measured: inhibition of SARS-CoV-2 cytopathic effect

C[N+]1(CCCCC[N+]2(C)CCCC2)CCCC1 [pentolinium]
inactive: 1 nM 2.83% | 8.33 nM 4.75% | 100 nM 5.22% | 833.33 nM 4.57% | 10000 nM 0.64%

CCCCc1ccc2[nH]c(NC(=O)OC)nc2c1 [parbendazole]
inactive: 1 nM 0.24% | 8.33 nM 0.63% | 100 nM -0.29% | 833.33 nM -0.99% | 10000 nM -1.63%

C[C@@H]1CC(=O)NN=C1c1ccc(NN=C(C#N)C#N)cc1 [levosimendan]
inactive: 1 nM -0.58% | 8.33 nM 0.74% | 100 nM 0.3% | 833.33 nM 1.84% | 10000 nM 1.18%

CCCCC(=O)OCC(=O)[C@]1(O)Cc2c(O)c3c(c(O)c2[C@@H](O[C@H]2C[C@H](NC(=O)C(F)(F)F)[C@H](O)[C@H](C)O2)C1)C(=O)c1c(OC)cccc1C3=O [valrubicin]
inactive: 1 nM -0.61% | 8.33 nM 0.16% | 100 nM -0.18% | 833.33 nM 0.06% | 10000 nM -1.25%

CN1C[C@H](CNC(=O)OCc2ccccc2)C[C@@H]2c3cccc4c3c(cn4C)C[C@H]21 [metergoline]
inactive: 1 nM -10.3% | 8.33 nM -6.82% | 100 nM -4.21% | 833.33 nM -6.12% | 10000 nM -2.89%

CC(C)CN(C[C@@H](O)[C@H](Cc1ccccc1)NC(=O)O[C@H]1CO[C@H]2OCC[C@H]21)S(=O)(=O)c1ccc(N)cc1 [darunavir]
inactive: 1 nM -2.41% | 8.33 nM -2.86% | 100 nM -0.7% | 833.33 nM 0.44% | 10000 nM -1.15%
